Assay results as given in PubChem BioAssay (NCATS).
Values joined by “and” are separate entries in the source; they are usually repeats but may differ in a detail not shown here. Equal entries are not always repeated. Inconclusive results are not listed. Active and inactive are the calls of the source. Unless noted, calls come from the whole dose curve; as a rule, active = well fitted curve in the direction sought with a large enough effect; inconclusive = small, poorly fitted or top-dose-only effect, or another doubt; inactive = no such curve, though single readings can be large; an effect the other way counts as inactive or inconclusive.

Assays:
[1] = Cell Viability - Renal Proximal Tubule (AID 545);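 note: cells exposed to compound for 40 hours; 0% = DMSO only and -100% = 100 µM tamoxifen; nearly all actives have a fitted effect of over 40% in size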
Outline: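 Viability taken as intracellular ATP (CellTiter-Glo luminescence) after 40 hr, 37 °C compound treatment of primary proximal tubule cells from rat kidney, 1000 cells/well; Hill-equation fits of qHTS concentration-response data gave AC50.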

[2] = Cellular Toxicity (caspase-3) HUV-EC-C (AID 656);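 note: 0% = DMSO basal and 100% = 100 µM tamoxifen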
Outline: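 Luminescent Caspase-Glo 3/7 readout after 16 h, 37 °C compound exposure of HUV-EC-C endothelial cells, 1000 per well, complete medium. AC50 derived by Hill fitting, with DMSO as baseline and 100 uM tamoxifen as full activation.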

[3] = Cellular Toxicity (caspase-3) SHSY5Y (AID 657)
Outline: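 Luminescent Caspase-Glo 3/7 read-out, 1 hr room temperature, follows 16 hours of compound treatment of SH-SY5Y cells at 37 °C. Normalization: DMSO basal, 10 uM staurosporine as 100%; AC50 values from Hill-equation concentration-response fits.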

[4] = Cellular Toxicity (caspase-3) MRC-5 (AID 659);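 note: 0% = DMSO basal and 100% = 10 µM staurosporine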
Outline: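 Luminescence from caspase-cleaved aminoluciferin substrate (Caspase-Glo 3/7, 1 hr RT) reports caspase 3/7 activity in MRC-5 lung fibroblasts after 16 hr compound exposure. Normalized to DMSO basal and 10 uM staurosporine as 100%; AC50 from Hill fits.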

[5] = target: Cytochrome P450 3A4 (Homo sapiens) (UniProt P08684); assay: qHTS Assay for Inhibitors and Substrates of Cytochrome P450 3A4 (AID 884); note: nearly all actives have a fitted effect of over 50% in size; note: potency is the fitted concentration of half-maximal effect
Outline: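 20 nM human CYP3A4 with 25 uM Luciferin-PPXE (at KM) in 200 mM KPO4, preincubated 10 min with compound; NADPH regeneration started a 60 min RT reaction. Luciferin detected by luminescence, normalized to 57 uM ketoconazole as full inhibition.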

[6] = MultiTox-Fluor Cytotoxicity Assay - LYMP1-002 - Live Cells (AID 955); note: % is set by controls: 0 for no effect and ±100 for the full control effect
Outline: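 Human lymphoblastoid LYMP1-002 cells, 2500/well, treated 16 h at 37 C in complete medium. Live-cell protease activity via GF-AFC fluorescence (Ex/Em 405/510) after 60 min reagent incubation; AC50 from Hill fits.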

[7] = Cell Viability - LYMP1-003 - Assay at 24 hr (AID 963);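 note: plate controls were DMSO only for no effect and tetraoctylammonium bromide positive control for full effect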
Outline: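 Human lymphoblastoid LYMP1-003 cells, 2500/well, treated 24 h at 37 C in complete medium. Viability read as intracellular ATP by CellTiter-Glo luminescence after 30 min at room temperature; AC50 from Hill-equation fits of qHTS concentration-response.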

[8] = Cell Viability - LYMP2-004 (AID 966);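 note: plate controls were DMSO only for no effect and tetraoctylammonium bromide control for full effect; nearly all actives have a fitted effect of over 65% in size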
Outline: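 Lymphoblastoid LYMP2-004 cells, 2500 per well, were preincubated for 5 hr and then treated with compound for 24 h at 37 C in complete medium. Viability was read as cellular ATP by CellTiter-Glo luminescence, and AC50 values were taken from Hill fits to concentration-response data.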

[9] = Cell Viability - LYMP2-009 (AID 968);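 note: series mostly up to about 92 µM; 0% = DMSO alone and the full-kill end = tetraoctylammonium bromide at 92 µM; nearly all actives have a fitted effect of over 55% in size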
[10] = Cell Viability - LYMP2-017 (AID 972); note: series mostly up to about 92 µM; % is set by controls: 0 for no effect and ±100 for the full control effect; nearly all actives have a fitted effect of over 55% in size
Outline: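 LYMP2-017 human lymphoblastoid cells (2500/well) settled 5 hr at 37 C, then exposed to compound 24 hr at 37 C in complete medium. Viability taken as intracellular ATP by CellTiter-Glo luminescence after 30 min at RT; AC50 from Hill fits.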

[11] = Cell Viability - LYMP2-025 (AID 976);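 note: series mostly up to about 92 µM; plate controls were DMSO only for no effect and tetraoctylammonium bromide control for full effect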
Outline: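 Human lymphoblastoid LYMP2-025 cells, 2500/well, exposed 24 h at 37 C in complete medium in 1536-well qHTS. Viability as cellular ATP by CellTiter-Glo luminescence; AC50 from Hill fits of concentration-response data.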

[12] = Cell Viability - LYMP2-012 (AID 982);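 note: cellular ATP by luciferase luminescence where a drop means cytotoxicity; cells exposed to compound for one day before reading; 0% = DMSO only and full loss = 92 µM tetraoctylammonium bromide; nearly all actives have a fitted effect of over 55% in size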
[13] = Cell Viability - LYMP2-016 (AID 984); note: % is set by controls: 0 for no effect and ±100 for the full control effect; nearly all actives have a fitted effect of over 55% in size
Outline: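 Cytotoxicity was scored by luminescent ATP content (CellTiter-Glo) after 24 h compound exposure at 37 C of a human lymphoblastoid line at 2500 cells/well. Concentration-response data were fitted to the Hill equation for AC50.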

[14] = Cell Viability - LYMP1-002 - Assay at 40 hr (AID 994);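 note: 0% = DMSO only and full inhibition = 92 µM tetraoctylammonium bromide; nearly all actives have a fitted effect of over 60% in size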
Outline: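 LYMP1-002 human lymphoblastoid cells (2500/well, complete medium) were treated with compounds for 40 hr at 37 C. Intracellular ATP was measured by CellTiter-Glo luminescence, and AC50 values came from Hill-equation fits of concentration-response data; tetraoctylammonium bromide was the positive control.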

[15] = qHTS Assay for Identification of Small Molecule Inducers of Hypoxia Response (AID 2120; active = well fitted curve in the direction sought with a large enough effect in the signal ratio, with a control signal flat, not every such curve was filed as active; the % refers to the signal ratio; note: 0% is about no effect)
Outline: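 HRE-bla ME-180 cells in Opti-MEM with 0.5% dialyzed FBS, pre-plated 4-5 h, then compound titration for 17 h at 37 degrees Celsius. CCF4 loaded 2.5 h at room temperature; 460/530 nm ratio gave %Activity and AC50 for induction.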

[16] = qHTS assay for small molecule antagonists of retinoid X receptor alpha signaling (AID 588546); conditions: HEK293T RXRa-UAS-bla, beta-lactamase ratio, antagonist mode; measured here: W530 green channel, cytotoxicity proxy;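 note: cells stimulated with 9-cis-retinoic acid as agonist; % is set by controls: 0 for no effect and ±100 for the full control effect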
Outline: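 Beta-lactamase reporter inhibition, read as CCF4 fluorescence ratio (ex 405, em 460/530 nm) after 2 h at RT. HEK293T UAS-bla cells, 2500/well, were stimulated with 9-cis-RA at 500 or 100 nM final alongside test compound for 18 h at 37 C.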

[17] = qHTS assay for environmental chemicals that activate the Aryl hydrocarbon Receptor (AhR) signaling pathway (AID 651777); conditions: 1A2-DRE human hepatoma cells, luciferase, 24 h; activation: stronger effect = higher value; note: nearly all actives have a fitted effect of over 15% in size; note: potency is the fitted concentration of half-maximal effect; for activation: % of control where 0% means no effect
Outline: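 Quantitative HTS in stably transfected human liver-derived cells whose luciferase gene sits downstream of the CYP1A2 promoter and dioxin response element. After 24 hr exposure at 37 C, One-Glo luminescence was measured.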

[18] = target: Peroxisome proliferator-activated receptor alpha (Homo sapiens) (UniProt Q07869); assay: qHTS assay for small molecule agonists of the peroxisome proliferator-activated receptor alpha (PPARalpha) signaling pathway (AID 651778); conditions: PathHunter PPARalpha complementation, chemiluminescence, 6 h; stronger effect = higher value; note: % of control where 0% means no effect
Outline: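 Cells plated at 2,000/well and held overnight at 37 C, 5% CO2, then compound added by pin tool for 6 hr; after PathHunter detection reagent and 60 min at room temperature, chemiluminescence from enzyme complementation was read.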

[19] = qHTS assay for small molecule agonists of the antioxidant response element (ARE) signaling pathway measured by Nrf2-dependant transcriptional activity - cell viability counter screen (AID 720653; active = well fitted curve in the direction sought with a large enough effect in the repeat runs; an effect the other way counts as inactive or inconclusive; note: % is set by controls: 0 for no effect and ±100 for the full control effect); conditions: ARE-bla HepG2 viability, CellTiter-Glo ATP luminescence, 16 h; stronger effect = lower value
Outline: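 ARE-bla HepG2 cells (2,000/well) rested 5 hrs at 37C/5% CO2, then exposed to compounds in DMSO for 16 hrs. Viability was read in the same wells as intracellular ATP by luminescence, 30 min at room temperature after reagent addition.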

[20] = Cell Viability - HepG2 (AID 433; calls by dose curve;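 note: potency is the fitted concentration of half-maximal effect; cells exposed to compound for 40 hours; potency for ATP loss meaning cytotoxicity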); conditions: qHTS
Outline: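 Cytotoxicity read as ATP loss (CellTiter-Glo luminescence) after 40 hr compound exposure of HepG2, 1500 cells/well, 37 °C. AC50 by Hill equation; 0% set by DMSO, 100% inhibition by 100 uM tamoxifen.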

Peroxisome proliferator-activated receptor alpha (Homo sapiens), sequence (Q07869 whole entry, looked up): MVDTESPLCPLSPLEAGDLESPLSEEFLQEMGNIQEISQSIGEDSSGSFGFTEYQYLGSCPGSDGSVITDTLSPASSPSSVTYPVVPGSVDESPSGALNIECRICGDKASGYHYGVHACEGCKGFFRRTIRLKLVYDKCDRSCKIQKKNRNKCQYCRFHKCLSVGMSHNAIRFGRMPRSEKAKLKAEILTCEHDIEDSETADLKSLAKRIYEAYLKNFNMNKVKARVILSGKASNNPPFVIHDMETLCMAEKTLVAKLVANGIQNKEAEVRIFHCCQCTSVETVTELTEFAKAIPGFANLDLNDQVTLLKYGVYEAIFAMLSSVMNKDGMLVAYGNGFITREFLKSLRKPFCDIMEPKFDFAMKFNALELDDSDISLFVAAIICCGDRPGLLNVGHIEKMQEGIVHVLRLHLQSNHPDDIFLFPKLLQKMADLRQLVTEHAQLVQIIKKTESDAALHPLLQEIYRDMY
Cytochrome P450 3A4 (Homo sapiens), sequence (P08684 whole entry, looked up): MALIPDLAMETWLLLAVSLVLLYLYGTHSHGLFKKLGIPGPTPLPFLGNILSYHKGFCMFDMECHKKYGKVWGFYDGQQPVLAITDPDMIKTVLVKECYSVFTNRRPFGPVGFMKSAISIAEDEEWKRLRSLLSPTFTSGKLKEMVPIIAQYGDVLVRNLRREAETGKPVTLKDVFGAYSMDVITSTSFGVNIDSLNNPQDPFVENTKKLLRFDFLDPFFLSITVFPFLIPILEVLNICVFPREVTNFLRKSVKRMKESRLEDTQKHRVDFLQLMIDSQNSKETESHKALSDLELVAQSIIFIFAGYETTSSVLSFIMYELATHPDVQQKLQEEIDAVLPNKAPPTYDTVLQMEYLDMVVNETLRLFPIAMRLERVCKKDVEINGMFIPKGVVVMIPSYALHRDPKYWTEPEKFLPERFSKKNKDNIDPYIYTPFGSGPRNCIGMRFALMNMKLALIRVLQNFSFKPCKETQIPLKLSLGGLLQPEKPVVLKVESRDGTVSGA

Cc1ccc2c(c1N)C(=O)c1ccccc1C2=O
active: Potency [5] 5.01 µM | Potency [17] 28.2 µM
inactive: outcome [1] | outcome [2] | outcome [3] | outcome [4] | outcome [6] | outcome [7] | Potency [8] | Potency [9] | Potency [10] | Potency [11] | Potency [12] | Potency [13] | Potency [14] | Potency [15] | max response [18] -8.43% and -4.54% | max response [19] -21.8% and -21.2%
-0.33% and -4.6%: max response [16]

COP(=S)(OC)SCn1nnc2ccccc2c1=O
active: Potency [5] 7.94 µM
inactive: Potency [20] > 92 µM | outcome [1] | outcome [2] | outcome [3] | outcome [4] | outcome [6] | outcome [7] | Potency [9] | Potency [10] | Potency [11] | Potency [12] | Potency [13] | Potency [14] | Potency [15] | activation [17] 2.58% and 5.04% | max response [18] -5.24% and -2.4% | max response [19] -8.53% and -8.77%

O=[N+]([O-])c1cc(Cl)c(Cl)c(Cl)c1
inactive: Potency [20] > 92 µM | outcome [1] | outcome [2] | outcome [3] | outcome [4] | Potency [5] | outcome [6] | outcome [7] | Potency [8] | Potency [9] | Potency [10] | Potency [11] | Potency [12] | Potency [13] | Potency [14] | Potency [15] | activation [17] 0.049% | max response [18] -4.23% | max response [19] -3.56%
-6.59%: max response [16]

CCCCCCCCCCCCCl
inactive: Potency [20] > 92 µM | outcome [1] | outcome [2] | outcome [3] | outcome [4] | Potency [5] | outcome [6] | outcome [7] | Potency [8] | Potency [9] | Potency [10] | Potency [11] | Potency [12] | Potency [13] | Potency [14] | Potency [15] | activation [17] 1.8% | max response [18] -2.89% | max response [19] -2.45%
-8.5%: max response [16]

Cc1ccc(N)c(C)c1
1.29%: max response [16]
inactive: Potency [20] > 92 µM | outcome [1] | outcome [2] | outcome [3] | outcome [4] | Potency [5] | outcome [6] | outcome [7] | Potency [8] | Potency [9] | Potency [10] | Potency [11] | Potency [12] | Potency [13] | Potency [14] | Potency [15] | activation [17] -0.367% | max response [18] -4.17% | max response [19] -6.08%

CCCC[N+](=O)[O-]
-4.37%: max response [16]
inactive: Potency [20] > 92 µM | outcome [1] | outcome [2] | outcome [3] | outcome [4] | Potency [5] | outcome [6] | outcome [7] | Potency [8] | Potency [9] | Potency [10] | Potency [11] | Potency [12] | Potency [13] | Potency [14] | Potency [15] | activation [17] 0.218% | max response [18] 1.08% | max response [19] -1.65%

ClCCBr
inactive: Potency [20] > 92 µM | outcome [1] | outcome [2] | outcome [3] | outcome [4] | Potency [5] | outcome [6] | outcome [7] | Potency [8] | Potency [9] | Potency [10] | Potency [11] | Potency [12] | Potency [13] | Potency [14] | Potency [15] | activation [17] 3.31% | max response [18] 0.115% | max response [19] -7.21%
-4.86%: max response [16]

Cc1cc(N=Nc2ccccc2C)ccc1N
inactive: Potency [20] > 92 µM | outcome [2] | outcome [3] | outcome [4] | outcome [6] | outcome [7] | Potency [8] | Potency [9] | Potency [10] | Potency [11] | Potency [12] | Potency [13] | Potency [14] | Potency [15] | max response [18] -6.65% and -1.39% | max response [19] -2.89% and 2.65%
-7.48%: max response [16]
active: Potency [5] 5.01 µM | Potency [17] 44.7 µM

CCOC(=O)CBr
inactive: Potency [20] > 92 µM | outcome [1] | outcome [2] | outcome [3] | outcome [4] | Potency [5] | outcome [6] | outcome [7] | Potency [8] | Potency [9] | Potency [10] | Potency [11] | Potency [12] | Potency [13] | Potency [14] | Potency [15] | activation [17] -0.43% | max response [18] -2.92% | max response [19] 1.03%
-3.97%: max response [16]

c1ccc(N=NNc2ccccc2)cc1
-2.24%: max response [16]
inactive: outcome [1] | outcome [2] | outcome [3] | outcome [4] | Potency [5] | outcome [6] | outcome [7] | Potency [8] | Potency [9] | Potency [10] | Potency [11] | Potency [12] | Potency [13] | Potency [14] | Potency [15] | max response [18] -1.28% and 2.45% | max response [19] -24.2% and -20.9%
active: Potency [17] 12.6 µM and 1.41 µM

O=C(O)C(Br)CBr (stereo not drawn)
inactive: Potency [20] > 92 µM | outcome [1] | outcome [2] | outcome [3] | outcome [4] | Potency [5] | outcome [6] | outcome [7] | Potency [9] | Potency [10] | Potency [11] | Potency [12] | Potency [13] | Potency [14] | Potency [15] | activation [17] 2.43% | max response [18] 1.03% | max response [19] 0.981%

C1CC2OC2CC1C1CO1 (stereo not drawn)
-7.13% and -27.8%: max response [16]
inactive: Potency [20] > 92 µM | outcome [1] | outcome [2] | outcome [3] | outcome [4] | Potency [5] | outcome [6] | outcome [7] | Potency [8] | Potency [9] | Potency [10] | Potency [11] | Potency [12] | Potency [13] | Potency [14] | Potency [15] | activation [17] 1.2% and -1.91% | max response [18] -1.95% and -1.6% | max response [19] -8.97% and -5.29%
